In PubChem BioAssay (EPA / NIEHS):
Records with an inconclusive call do not appear. Activity calls are given as the source filed them. Rule for the calls: active = hit-call score of the fitted dose curve at least 0.9, where 1 is the maximum; inconclusive = response in the unintended direction; inactive = score below 0.9.

Tests used:
[1] = target: Cellular tumor antigen p53 (Homo sapiens) (UniProt P04637); assay: TOX21_p53_BLA_p2_ratio: Tox21 HCT-116 p53 Agonism Beta-lactamase Assay, Ratio, Phase 2 (AID 2283592)
Chain of Cellular tumor antigen p53 (Homo sapiens) (P04637 whole entry, looked up): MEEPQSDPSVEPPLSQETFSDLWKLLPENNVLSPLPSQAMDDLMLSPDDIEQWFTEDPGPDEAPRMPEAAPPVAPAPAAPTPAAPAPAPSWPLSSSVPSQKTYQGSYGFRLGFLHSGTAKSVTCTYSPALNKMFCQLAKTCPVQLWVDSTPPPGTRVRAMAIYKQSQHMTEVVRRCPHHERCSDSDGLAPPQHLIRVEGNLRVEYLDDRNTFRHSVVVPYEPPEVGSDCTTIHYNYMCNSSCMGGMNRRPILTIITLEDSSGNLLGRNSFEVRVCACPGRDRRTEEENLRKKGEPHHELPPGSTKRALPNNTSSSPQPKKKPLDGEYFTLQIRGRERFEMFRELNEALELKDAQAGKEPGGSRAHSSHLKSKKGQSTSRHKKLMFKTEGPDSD
Procedure, shortened: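 Readout: blue/green (460/530 nm) FRET emission ratio after 2 h CCF4-AM loading at room temperature, excitation 405 nm. HCT116 p53 bla cells, 16 h compound exposure at 37C, 5% CO2; agonist direction fitted against DMSO baseline.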

[2] = TOX21_p53_BLA_p3_viability: Viability Assessment in the Tox21 HCT-116 p53 Agonism Beta-lactamase Assay, Phase 3 (AID 2283593);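 note: cells exposed to compound for 16 h before reading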
Procedure, shortened: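 HCT-116 cells (4000/well) rested 5 h at 37C, then got DMSO compounds by pin tool (217-fold dilution) for 16 h at 37C, 5% CO2. After the bla read, CellTiter-Glo was added and luminescence read at 30 min, room temperature.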

[3] = TOX21_p53_BLA_p4_viability: Viability Assessment in the Tox21 HCT-116 p53 Agonism Beta-lactamase Assay, Phase 4 (AID 2283597);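 note: hits lower the luminescence signal meaning cytotoxicity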
Procedure, shortened: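 ATP content by CellTiter-Glo luminescence, 30 min RT, read after the beta-lactamase ratio step. Cells: HCT116, 4000/well, compound added after 5 h, exposure 16 h at 37C. Signal loss = reduced viability.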

[4] = TOX21_p53_BLA_p5_viability: Viability Assessment in the Tox21 HCT-116 p53 Agonism Beta-lactamase Assay, Phase 5 (AID 2283600)
Procedure, shortened: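 ATP luminescence (CellTiter-Glo, 30 min, RT) served as the viability read-out, with loss of signal indicating cytotoxicity. Compounds in DMSO were pinned at a 217-fold dilution onto 4000 cells/well and incubated 16 h, 37C.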

[5] = target: Cellular tumor antigen p53 (Homo sapiens) (UniProt P04637); assay: TOX21_p53_BLA_p4_ratio: Tox21 HCT-116 p53 Agonism Beta-lactamase Assay, Ratio, Phase 4 (AID 2283601)
Procedure, shortened: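 HCT116 cells carrying an inducible beta-lactamase reporter were plated at 4000 cells/well, rested 5 h, then exposed to compounds in DMSO (217-fold dilution) for 16 h at 37C. CCF4-AM substrate was loaded 2 h at room temperature; 460/530 nm emission ratio scored gain-of-signal versus DMSO.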

[6] = Tanguay_ZF_120hpf_MORT_legacy: (Legacy) Oregon State University Tanguay Lab 120 Hour Post-fertilization zebrafish Assay for Mortality (AID 2283633)
Procedure, shortened: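 Brightfield scoring of embryo death (binary) at 24 and 120 hpf; static exposure 6–120 hpf, 28C, sealed and foil-covered. Pronase-dechorionated 5D wild-type larvae, single embryo per well. DMSO 0.64% v/v; trimethyltin chloride 5uM positive control.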

[7] = Tanguay_ZF_120hpf_EYE_legacy: (Legacy) Oregon State University Tanguay Lab 120 Hour Post-fertilization zebrafish Assay for Eye Malformation (AID 2283636);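 note: binary presence or absence of eye malformation scored by brightfield in 120 hpf larvae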
Procedure, shortened: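 Static waterborne exposure of dechorionated zebrafish embryos (strain Tropical 5D), 6 to 120 hpf, sealed plates at 28C, 0.64% DMSO vehicle. Eye malformation is scored as a binary endpoint, with gain of signal analysed relative to DMSO.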

[8] = Tanguay_ZF_120hpf_SNOU_legacy: (Legacy) Oregon State University Tanguay Lab 120 Hour Post-fertilization zebrafish Assay for Snout Malformation (AID 2283637)
Procedure, shortened: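 Dechorionated zebrafish, individually housed from 6 hpf in covered, sealed wells at 28C with 0.64% DMSO vehicle, were examined at 120 hpf for snout malformation. Responses were binary and analysed positive-direction relative to DMSO.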

[9] = Tanguay_ZF_120hpf_JAW_legacy: (Legacy) Oregon State University Tanguay Lab 120 Hour Post-fertilization zebrafish Assay for Jaw Malformation (AID 2283638)
Procedure, shortened: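 Binary jaw-malformation calls at 120 hpf by brightfield imaging; DMSO (0.64% v/v) = baseline. Embryos: 5D wild-type, pronase-dechorionated, one per well from 6 hpf, static exposure, 28C, sealed, dark.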

[10] = Tanguay_ZF_120hpf_OTIC_legacy: (Legacy) Oregon State University Tanguay Lab 120 Hour Post-fertilization zebrafish Assay for Otic Vesicle Malformation (AID 2283639)
Procedure, shortened: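 Statically exposed wild-type 5D zebrafish embryos, kept sealed and dark at 28C through 120 hours post fertilization, were examined by brightfield microscopy for otic vesicle defects. Responses were recorded as present or absent and analysed relative to DMSO.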

[11] = Tanguay_ZF_120hpf_BRAI_legacy: (Legacy) Oregon State University Tanguay Lab 120 Hour Post-fertilization zebrafish Assay for Brain Malformation (AID 2283641)
Procedure, shortened: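 Read-out: binary brain morphology call at 120 hpf (brightfield), fitted in gain-of-signal direction vs DMSO. Wild-type Tropical 5D embryos, static exposure, 28C, 0.64% DMSO final; 5uM trimethyltin chloride as positive control.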

[12] = Tanguay_ZF_120hpf_SOMI_legacy: (Legacy) Oregon State University Tanguay Lab 120 Hour Post-fertilization zebrafish Assay for Somite Malformation (AID 2283647)
Procedure, shortened: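 Binary brightfield scoring of somite defects at 120 hpf in 5D wild-type larvae; one dechorionated embryo per well, static exposure from 6 hpf, 28C, sealed and dark. Final DMSO 0.64%; trimethyltin chloride 5uM positive control.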

[13] = Tanguay_ZF_120hpf_PFIN_legacy: (Legacy) Oregon State University Tanguay Lab 120 Hour Post-fertilization zebrafish Assay for Pectoral Fin Malformation (AID 2283648);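 note: each larva judged yes or no for fin defect by brightfield with dead larvae skipped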
Procedure, shortened: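 Scoring of pectoral fin malformation was binary, made at 120 hpf on larvae exposed statically from 6 hpf after enzymatic chorion removal. Activity was fitted upward relative to DMSO controls at 0.64% (vol/vol).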

[14] = Tanguay_ZF_120hpf_PIG_legacy: (Legacy) Oregon State University Tanguay Lab 120 Hour Post-fertilization zebrafish Assay for Pigmentation Malformation (AID 2283650)
Procedure, shortened: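 Endpoint is incidence of abnormal pigmentation at 120 hpf in dechorionated 5D zebrafish exposed singly from 6 hpf at 28C, DMSO vehicle at 0.64%. Embryos dying by 24 or 120 hpf are excluded from scoring.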

[15] = Tanguay_ZF_120hpf_AXIS_legacy: (Legacy) Oregon State University Tanguay Lab 120 Hour Post-fertilization zebrafish Assay for Body Axis Malformation (AID 2283635)
Procedure, shortened: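 Embryos: 5D wild-type, pronase-dechorionated 4 hpf; static exposure 6–120 hpf, 28C, sealed, dark, 1 embryo/well, 0.64% DMSO. 120 hpf axis malformation scored present/absent; dead embryos excluded. Analysed as gain of signal vs DMSO.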

[16] = Tanguay_ZF_120hpf_CFIN_legacy: (Legacy) Oregon State University Tanguay Lab 120 Hour Post-fertilization zebrafish Assay for Caudal Fin Malformation (AID 2283649)
Procedure, shortened: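 Dechorionated 5D wild-type zebrafish, static exposure 6–120 hpf, 28C, sealed and dark, 0.64% v/v DMSO final. Binary fin-malformation call at 120 hpf, brightfield; gain of signal vs DMSO baseline.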

[17] = target: Cellular tumor antigen p53 (Homo sapiens) (UniProt P04637); assay: TOX21_p53_BLA_p3_ratio: Tox21 HCT-116 p53 Agonism Beta-lactamase Assay, Ratio, Phase 3 (AID 2283596)
Procedure, shortened: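 Cells were seeded at 4000/well, rested 5 h at 37C, then dosed with DMSO compound solutions (217-fold dilution) for 16 h. CCF4-AM substrate was loaded for 2 h at room temperature, and the 460/530 nm emission ratio was fitted for gain of signal versus DMSO.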

[18] = target: Cellular tumor antigen p53 (Homo sapiens) (UniProt P04637); assay: TOX21_p53_BLA_p5_ratio: Tox21 HCT-116 p53 Agonism Beta-lactamase Assay, Ratio, Phase 5 (AID 2283599)
Procedure, shortened: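 HCT-116 cells carrying a p53-inducible beta-lactamase reporter were seeded at 4000 cells/well and dosed after 5 h with compound in DMSO (217-fold dilution). After 16 h at 37C, CCF4-AM substrate was added for 2 h, and the 460/530 nm emission ratio was scored as gain-of-signal versus DMSO.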

Measured: outcome

CCC(C)OC(=O)N1CCCCC1CCO (centres undefined)
inactive: [1] | [2] | [3] | [4] | [5] | [6] | [7] | [8] | [9] | [10] | [11] | [12] | [13] | [14]

CCN(CC)C(=O)c1cccc(C)c1
inactive: [6] | [15] | [7] | [8] | [9] | [10] | [11] | [12] | [13] | [16] | [14]

CCCCOC(=O)[C@@H](C)Oc1ccc(Oc2ccc(C(F)(F)F)cn2)cc1
inactive: [2] | [17] | [4] | [5] | [6] | [15] | [7] | [8] | [10] | [11] | [12] | [13]

CCSC(=O)N(CC(C)C)CC(C)C
inactive: [17] | [3] | [18] | [5] | [6] | [15] | [7] | [8] | [9] | [10] | [11] | [12] | [13] | [16] | [14]

COCCO
inactive: [1] | [17] | [18] | [4] | [6] | [15] | [7] | [8] | [9] | [10] | [12] | [13] | [16] | [14]

S=C([S-])NCCNC(=S)[S-].[Mn+2]
inactive: [6] | [7] | [8] | [9] | [10] | [11] | [12] | [13] | [16] | [14]

CCOC(=O)COc1cc(-n2ncc(C(F)(F)F)c(C)c2=O)c(F)cc1Cl
inactive: [1] | [3] | [5] | [6] | [15] | [7] | [8] | [10] | [12] | [13] | [16] | [14]

COc1c(Cl)ccc(Cl)c1C(=O)O
inactive: [6] | [15] | [7] | [8] | [9] | [10] | [11] | [12] | [13] | [16] | [14]
